High-throughput results deposited in PubChem BioAssay by Sanford-Burnham Center for Chemical Genomics.
PABP FP inh = blocks human PABP binding to poly(A) RNA | P11940 | calls only at 35 µM | AID 2014 | 1% of 290,000 active | fluorescence polarization;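 note: calls also rest on retests at 20 µM and on dose response follow-up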
A3A deaminase = inhibitors of human APOBEC3A DNA deaminase; inhibition, % at 20 µM; P31941; 0.41% of 330,000 active; recombinant A3A, FAM/TAMRA ssDNA deamination fluorescence;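 active = at least 40% inhibition at 20 µM here, with at most 30% in a related deaminase screen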;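 note: plate controls were A3A with DMSO for no effect and wells lacking A3A enzyme for full effect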
APOBEC3G inh = APOBEC3G (human) deaminase inhibition; 0.28% of 330,000 active; Q9HC16; recombinant A3G, ssDNA deamination FAM/TAMRA fluorescence; AID 493012; inhibition, % at 20 µM;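 active = inhibition of at least 40% at 20 µM, with no more than 30% in the related APOBEC3A deaminase screen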;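 note: plate controls were DMSO wells with A3G for no effect and wells lacking A3G enzyme for full effect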
Target sequence (Q9HC16 whole entry, looked up): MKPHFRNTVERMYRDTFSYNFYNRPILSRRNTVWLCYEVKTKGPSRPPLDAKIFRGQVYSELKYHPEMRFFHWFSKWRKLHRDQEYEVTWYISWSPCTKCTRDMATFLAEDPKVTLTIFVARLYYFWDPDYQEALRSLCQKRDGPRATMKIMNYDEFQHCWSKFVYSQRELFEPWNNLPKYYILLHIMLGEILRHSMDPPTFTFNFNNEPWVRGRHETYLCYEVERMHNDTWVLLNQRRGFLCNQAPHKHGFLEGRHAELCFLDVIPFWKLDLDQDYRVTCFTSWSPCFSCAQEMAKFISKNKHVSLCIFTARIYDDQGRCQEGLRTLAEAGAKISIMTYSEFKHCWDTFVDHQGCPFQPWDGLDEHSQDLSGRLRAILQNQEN
PABP1 MLLE inh = blocks PAM2 peptide binding to the PABP1 MLLE domain; P11940; GST-MLLE / FITC-PAM2 fluorescence polarization; inhibition, % at 20 µM; 0.36% of 360,000 active; in the data active = inhibition above about 35%, passing the limit was not always enough;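 note: plate controls were DMSO wells with GST-MLLE for no effect and wells lacking GST-MLLE protein for full effect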
PHOSPHO1 block = PHOSPHO1 (human) inhibition; 1.1% of 290,000 active; inhibition, % at 13.3 µM; recombinant PHOSPHO1, absorbance phosphatase assay; Q8TCT1; in the data active = inhibition above about 60%
eIF4H FP inh = inhibitors of RNA binding by human eIF4H; AID 2012; 0.94% of 290,000 active; inhibition, % at 35 µM; Q15056; eIF4H fluorescence polarization binding assay;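 note: calls also rest on retests at 20 µM and on dose response follow-up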
Starred values were filed as active, the others as inactive; i = inactive; ? = inconclusive; . = no result given; + = active, no number. Only some compounds are listed: those with a hit (about 2.6% of all), similar ones and a draw of the others. Unless noted, the rule behind the calls is not given here.

SMILES	PABP FP inh	A3A deaminase	APOBEC3G inh	PABP1 MLLE inh	PHOSPHO1 block	eIF4H FP inh
CC(C)(O)C(=O)N=Nc1c(O)[nH]c2ccccc12	i	-1	-3	-2	41	-1
O=C(CSc1nc(-c2ccc(F)cc2)cs1)NC(=O)NCc1ccco1	i	21	13	-6	79*	19
CCn1c(COc2cccc(C)c2)nnc1SCC(=O)N1CCCC1	i	-3	-3	3	30	7
O=C(NC(=S)N1CCN(Cc2ccc3c(c2)OCO3)CC1)c1ccc(Cl)cc1	i	-1	-6	-1	-6	12
CC1(C(=O)NC(=S)N(CCC#N)c2ccccc2)CC1(Cl)Cl (stereo unspecified)	i	-2	0	47*	33	4
N#CC1(NC(=O)COC(=O)c2ccccc2SCC(=O)N2CCCC2)CCCCC1	i	0	-5	-16	15	10
COc1ccc(S(=O)(=O)N2CCOc3ccccc32)cc1	i	-3	-8	-9	10	-4
Clc1ccc(-c2nnc(CSc3nnc(-c4cccs4)n3Cc3ccccc3)o2)cc1	i	-4	-9	-1	2	-5
c1coc(-c2nc(-c3ccco3)c(-c3ccco3)nc2-c2ccco2)c1	+	99	92	10	68*	85*
CC(=O)C1=C(O)C(=O)N(c2cccc(C(=O)O)c2)C1c1ccc(F)cc1 (stereo unspecified)	+	-3	-3	-12	-3	?
CCn1c(-c2ccc3ncccc3c2)n[nH]c1=S	i	-5	40	-2	-36	-8
O=C(N/N=C/c1ccc(OC(=O)c2ccc([N+](=O)[O-])cc2)cc1)c1cccnc1	i	5	7	17	63*	5
COc1ccc(OCC(=O)Nc2nc3c(s2)CCCC3)cc1	i	-3	-7	-34	44	-4
CC1CC(C)(C)NC(=S)N1CCCC(=O)Nc1ccc(Cl)cc1 (stereo unspecified)	+	-8	5	-93	-27	+
CSCC[C@H](NC(=O)OC(C)(C)C)c1nnc(SCc2ccc(F)cc2)o1	i	-7	-7	-3	13	1
CC(=O)N1CCN(CC(=O)Nc2sccc2C#N)CC1	i	6	-7	-4	33	11
O=C(NCC1CCCO1)C(c1cccs1)N(Cc1ccccc1)C(=O)c1ccc(-c2ccccc2)[nH]1 (stereo unspecified)	i	0	-1	-20	-6	-11
Cc1cccc(N=C2Sc3nc4c(C)c(C)ccc4cc3CN2CCN2CCOCC2)c1	i	0	-3	-2	81*	3
COC(=O)CCC(=O)OC1(C)C(=O)C=C2C=C(c3ccsc3)OC=C2C1=O (stereo unspecified)	.	12	-7	-22	.	.
COc1ccc2c(CCNC(=O)Nc3ccccc3)c[nH]c2c1	i	2	0	-2	63*	-4
COc1cccc(/C=c2\sc3nc(-c4cccs4)nn3c2=O)c1OC	i	-3	-8	-11	71*	0
O=C1CC(c2ccco2)CC(O)=C1C=NCCN1CCNCC1 (stereo unspecified)	+	-1	-4	-2	-3	95*
Cc1ccc2c(c1)C(=C(C#N)C#N)CCN2	.	.	.	-7	.	.
COc1cc(C=C2C(=O)c3ccccc3C2=O)cc(OC)c1	i	0	-1	23	33	4
NC(=O)N/N=C/c1c(Sc2nnnn2-c2ccccc2)nc2ccccn2c1=O	i	3	-2	-20	-8	-10
SMILES	PABP FP inh	A3A deaminase	APOBEC3G inh	PABP1 MLLE inh	PHOSPHO1 block	eIF4H FP inh
Cc1ccc(N=Cc2ccc(O)cc2O)cc1F	+	-3	-16	0	39	54*
CN(C)S(=O)(=O)c1cccc(NC(=O)COC(=O)/C=C/c2ccc(Br)o2)c1	+	28	13	-4	-4	?
N=c1c(S(=O)(=O)c2ccc(Cl)cc2)cc2c(=O)n3ccccc3nc2n1Cc1ccco1	+	25	22	-39	8	73*
Cc1ccc(S(=O)(=O)N[C@H](C(=O)Oc2ccc3c(C(F)(F)F)cc(=O)oc3c2)c2ccccc2)cc1	i	0	-4	36*	24	17
O=C(COC(=O)c1cc2ccccc2cc1O)Nc1cccnc1Cl	i	0	-1	-2	-2	10
CCn1c(N)c(C(=O)NC2CCCCC2)sc1=S	i	1	-2	42*	2	2
Cc1cccc(C(=O)Nc2cc(Cl)ccc2-n2cncn2)c1[N+](=O)[O-]	.	2	-3	2	.	.
COc1ccc(OCC(=O)NC(=S)Nc2ccc(S(=O)(=O)Nc3cc(OC)nc(OC)n3)cc2)cc1	i	0	-2	49*	-7	-4
